Source: the antibiotic and cytotoxicity screens of Wong et al. (2023)
Screen size: about 39,000 compounds; about 3,300 (8.5%) were called active. For the sample, actives were picked, then their nearest neighbours and some compounds at random.

Tested on: HepG2
Assay: cytotoxicity call (relative viability < 0.9)
Conditions: 10 µM

SMILES	cytotoxicity call
Cc1ccc2c(Br)cc(Br)c(OC(=O)c3ccccc3)c2n1	active
COc1cccc(S(=O)(=O)N[C@H]2CC[C@@H](CC(=O)NC3CCC3)O[C@@H]2CO)c1	inactive
C[C@@H]1CCCCO[C@@H](CN(C)S(C)(=O)=O)[C@H](C)CN([C@@H](C)CO)C(=O)c2cc(NS(=O)(=O)c3cn(C)cn3)ccc2O1	inactive
Cc1cc(C(F)(F)F)cc(Cl)n1	inactive
O=C(C[C@@H]1CC=CCC[C@@H](Cc2ccc(F)cc2)C(=O)OC[C@H](Cc2c[nH]c3ccccc23)NC1=O)N[C@@H](CO)Cc1ccccc1	active
COc1ccc(NC(=O)Nc2ccc3c(c2)C(=O)N([C@@H](C)CO)C[C@H](C)[C@H](CN(C)C(=O)Nc2ccc(C(F)(F)F)cc2)OCCCC[C@H](C)O3)cc1	inactive
C[C@@H]1CCCCO[C@H](CN(C)C(=O)Nc2ccc(F)cc2)[C@@H](C)CN([C@H](C)CO)C(=O)c2cc(NC(=O)Nc3ccc(F)cc3)ccc2O1	inactive
O=C([O-])CCC(=O)OCC(NC(=O)C(Cl)Cl)C(O)c1ccc([N+](=O)[O-])cc1.[Na+] (configuration not stated)	active
CCS(=O)(=O)Nc1ccc2c(c1)C(=O)N(C)C[C@@H](OC)[C@@H](C)CN(Cc1ccccn1)[C@H](C)CO2	inactive
CC(=O)N(C)C[C@H]1Oc2ncc(C#C[C@@H](C)O)cc2C(=O)N([C@H](C)CO)C[C@H]1C	inactive
COc1ccc(S(=O)(=O)Nc2ccc3c(c2)C(=O)N([C@H](C)CO)C[C@H](C)[C@@H](CN(C)S(=O)(=O)c2ccccc2)O3)cc1	inactive
C[C@@H]1CN([C@H](C)CO)C(=O)Cc2cc(NC(=O)Cn3cnnn3)ccc2O[C@H]1CN(C)Cc1ccc2c(c1)OCO2	inactive
COc1ccc(C#Cc2ccc3c(c2)[C@]2(C(=O)N3)[C@H](C(=O)N3CCN(c4ncccn4)CC3)[C@H]3C(=O)O[C@H](c4ccccc4)[C@H](c4ccccc4)N3[C@@H]2c2ccccc2OCCO)cc1	inactive
C[C@H](CO)N1C[C@H](C)[C@H](CN(C)Cc2ccc(C(=O)Nc3ccccc3N)cc2)Oc2ccc(NC(=O)Nc3ccc4c(c3)OCO4)cc2C1=O	inactive
COc1ccc(S(=O)(=O)Nc2ccc3c(c2)CC(=O)N([C@H](C)CO)C[C@@H](C)[C@@H](CN(C)Cc2ccc(Oc4ccccc4)cc2)O3)cc1	active
C[C@@H]1CN([C@H](C)CO)S(=O)(=O)c2ccc(C#Cc3ccc(F)cc3)cc2O[C@@H]1CN(C)C(=O)CN(C)C	inactive
C[C@@H]1CN([C@@H](C)CO)C(=O)c2cccc(NC(=O)Nc3ccc(C(F)(F)F)cc3)c2O[C@@H]1CN(C)S(=O)(=O)c1ccc(F)cc1	inactive
C[C@@H]1CCCCO[C@H](CN(C)Cc2ccc(Cl)c(Cl)c2)[C@H](C)CN([C@@H](C)CO)C(=O)c2cc(NC(=O)Nc3ccc4c(c3)OCO4)ccc2O1	active

SMILES	cytotoxicity call
CCS(=O)(=O)N1C[C@]2(C1)CN([C@H](CO)c1c2c2ccc(cc2n1C)OC)S(=O)(=O)c1ccccc1	inactive
NC(=O)N[C@@H]1CC(=O)N(c2ccccc2)C1	inactive
O=C(C[C@@H]1CC[C@@H]2[C@H](COC[C@H](O)CN2S(=O)(=O)c2ccc(Cl)cc2)O1)NCCN1CCCCC1	inactive
COCC(=O)N1C[C@@H](C)[C@@H](OC)CN(C)C(=O)c2ccc(NC(=O)c3cc(C)on3)cc2OC[C@@H]1C	inactive
Cc1ccc(S(=O)(=O)Nc2ccc3c(c2)CC(=O)N([C@H](C)CO)C[C@H](C)[C@@H](CN(C)S(=O)(=O)c2cccs2)O3)cc1	inactive
C[C@@H]1CN([C@@H](C)CO)C(=O)c2cc(NC(=O)C3CCCCC3)ccc2O[C@H]1CN(C)Cc1ccc(-c2ccccc2)cc1	inactive
COc1ccc2c3c([nH]c2c1)[C@H](CO)N(CC1CCCC1)C[C@]13CCN(CC1)C(=O)Nc1cccc(c1)F	inactive
COc1ccc2c3c([nH]c2c1)[C@H](CO)N(C[C@]13CN(C1)S(=O)(=O)c1cccs1)C(=O)c1ccccc1	inactive
C[C@@H]1CN([C@H](C)CO)C(=O)c2cc(NC(=O)Nc3ccccc3)ccc2O[C@@H]1CN(C)C(=O)Nc1ccc(C(F)(F)F)cc1	inactive
C[C@@H]1CN([C@H](C)CO)C(=O)c2cc(-c3ccc(F)cc3)cnc2O[C@@H]1CN(C)C(=O)Cc1ccccn1	inactive
COc1cc(S(C)(=O)=O)ccc1Nc1nc2ccc(-c3ccc(NC(=O)[C@H](C)c4ccc(F)cc4)cc3)cn2n1	inactive
COCC#Cc1ccc2c(c1)O[C@@H](CN(C)S(=O)(=O)c1ccc(C)cc1)[C@H](C)CN([C@@H](C)CO)S2(=O)=O	inactive
C[C@H]1CCCCO[C@@H](CN(C)Cc2ccccc2)[C@@H](C)CN([C@@H](C)CO)C(=O)c2cc(NC(=O)Nc3ccc(F)cc3)ccc2O1	active
Cc1ccc(S(=O)(=O)N2C[C@H](O)COC[C@@H]3O[C@@H](CC(=O)N4CCc5ccccc5C4)CC[C@H]32)cc1	inactive
Cc1ccc(S(=O)(=O)Nc2ccc3c(c2)CC(=O)N([C@H](C)CO)C[C@@H](C)[C@@H](CN(C)S(=O)(=O)c2c(C)noc2C)O3)cc1	inactive
COc1ccc2c3c([nH]c2c1)[C@H](CO)N(C[C@]13CCN(CC1)CC1CCCCC1)C(=O)Nc1c(noc1C)C	inactive
O=C(C[C@@H]1CC[C@H]2[C@@H](COC[C@@H](O)CN2S(=O)(=O)c2ccccc2F)O1)NCc1ccccc1Cl	inactive
C[C@H](CO)N1C[C@H](C)[C@H](CN(C)Cc2ccc(C(F)(F)F)cc2)OCCCC[C@H](C)Oc2ccc(NC(=O)Cc3ccccc3)cc2C1=O	inactive
